# According to the supplement of paper PMC6555819:
# Key:
# Experiment in all cases: PBM binding z-score (relative to random genomic background probes); higher = stronger binding; sequences stand for … in GC…GCGATTGACAGCGTAGAATGAAGG
# [1] = system: PPARg:RXRa DBDmut IVT, anti-RXR (DBD mutation: RXRa K156A/R161A, NR concentration 270 nM, RXRa partner concentration 90 nM)
# Procedure, shortened: (§1)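 Antibodies against each partner of ligand-free nuclear receptor dimers (one per run) detected binding on custom Agilent 4×180K protein-binding microarrays after 1 h incubation. The double-stranded probes had 34-nt variable regions carrying direct-repeat seeds, single-nucleotide variants, half-site ablations and random human genomic background sequences. Binding z-scores, from regression-normalized fluorescence, use the random background probes as reference.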
# [2] = system: PPARg:RXRa IVT, anti-PPARg (NR concentration 270 nM, RXRa partner concentration 90 nM)
# Procedure, shortened: as §1
# [3] = system: PPARg DBDmut IVT, anti-PPARg (DBD mutation: PPARg1 K132A/R137A, NR concentration 270 nM)
# Procedure, shortened: as §1
# [4] = system: PPARg homodimer (NR concentration 180 nM)
# Procedure, shortened: as §1
# [5] = system: PXR:RXRa (NR concentration 270 nM, RXRa partner concentration 90 nM)
# Procedure, shortened: as §1
# [6] = system: PXR homodimer (NR concentration 270 nM)
# Procedure, shortened: as §1
# [7] = system: RARa:RXR (NR concentration 270 nM, RXRa partner concentration 90 nM)
# Procedure, shortened: as §1
# [8] = system: RARa homodimer (NR concentration 270 nM)
# Procedure, shortened: as §1
# [9] = system: RARb:RXRa (NR concentration 270 nM, RXRa partner concentration 90 nM)
# Procedure, shortened: as §1
Sequence,PBM binding z-score [1],PBM binding z-score [2],PBM binding z-score [3],PBM binding z-score [4],PBM binding z-score [5],PBM binding z-score [6],PBM binding z-score [7],PBM binding z-score [8],PBM binding z-score [9]
ATATGTGGGTTAGGGTCATTCAGAAAGTAGGGAA,6.19,6.44,2.69,4.09,5.1,3.66,5.02,3.33,3.45
ATATGTACGTTAGGGTCATTCAGAAAGTAGGGAA,0.518,2.04,1.66,2.39,4.47,1.32,4.93,1.08,3.1
CGAACTAGGTCAAAGGACAGAGAAAGGCGACGTA,8.13,8.31,4.05,1.87,1.26,-0.306,2.31,0.114,3.88
CGTACTAGGTCAAAGGACAGTGAAAGGCGACGTA,7.43,8,1.47,2.5,1.14,0.0831,2.27,0.22,3.85
CGAACTAGGTCAAAGGACAGTCAAAGGCGACGTA,8.1,8.4,2.46,1.64,1.39,-0.21,2.49,0.35,3.87
CGAACTAGGTCACTAGGACAGTGAAGAGGTTGGA,7.81,8.81,2.32,1.48,0.625,0.00587,1.68,0.195,3.62
CGAACAAGGTCAAAGGACAGTGAAAGGCGACGTA,3.85,5.39,1.79,2.54,4,0.956,4.62,0.893,4.98
CGAACTAGGTCACCAGGACAGTGACGAGGTTGGA,8.26,8.82,1.73,1.63,1.66,-0.0254,2.69,0.339,4.38
ATATGTAGCTTAGGGTCATTCAGAAAGTAGGGAA,0.587,2.1,1.21,1.78,4.04,0.915,4.2,1.36,3.24
CGAATTAGGTCAAAGGACAGTGAAAGGCGACGTA,8.15,7.88,2.44,2.21,1.46,0.358,2.87,0.296,4.18
CGGACTAGGTCACCAGGACAGTGAAGAGGTTGGA,7.92,8.27,0.234,1.95,1.24,-0.197,2.09,-0.221,4.15
CGAACTAGGTCCAAGGACAGTGAAAGGCGACGTA,0.968,1.2,-0.593,-0.32,-0.326,-0.337,-0.0342,-0.625,0.398
CGAACTAGGTCACCAGAACAGTGAAGAGGTTGGA,8.55,8.85,1.39,1.64,1.29,-0.143,2.45,0.0997,4.2
CGAACTAGGTCACAAGGACAGTGAAGAGGTTGGA,8.39,9.03,1.5,3.52,1.25,0.516,2.14,0.713,4.09
CGAACTAGGTCAATGGACAGTGAAAGGCGACGTA,7.65,7.92,4.35,2.53,0.477,-0.177,1.18,0.235,3.51
CGAACTAGGTCACCAGGACAGTGTAGAGGTTGGA,8.42,8.73,1.75,2.71,1.58,-0.179,2.54,0.514,4.1
CGAACTAGGTCACCAGGACAGTTAAGAGGTTGGA,8.1,8.64,5.1,2.14,1.49,0.424,2.73,0.481,4.2
ATATGTAGGTTAGGGTCATTCAAAAAGTAGGGAA,6.37,6.88,2.24,2.6,4.47,2.2,5.13,2.37,3.59
CGAACTAGGTCAAAGGACAGTGAAAGGCGACGTA,7.94,8.4,3.54,2.15,1.21,-0.123,2.12,-0.0827,3.99
ATATGTAGGTTAGGGTCATTGAGAAAGTAGGGAA,6.25,6.47,1.4,2.67,4.2,1.72,4.69,2.38,3.59
CGAACTAGGTCAAAGGGCAGTGAAAGGCGACGTA,8.19,8.52,0.155,2.2,2.96,-0.191,4.78,-0.269,4.31
CGAACTAGGTCACCAGGACAATGAAGAGGTTGGA,7.84,9.01,1.88,1.94,1.49,0.22,2.43,0.0185,4.21
CGAACTAGGTCACGAGGACAGTGAAGAGGTTGGA,8.67,8.88,1.07,2.21,1.87,0.184,3.07,0.4,4.39
ACATGTAGGTTAGGGTCATTCAGAAAGTAGGGAA,5.77,5.83,3.59,3.84,4.47,2.63,5.07,1.97,3.61
ATTTGTAGGTTAGGGTCATTCAGAAAGTAGGGAA,5.45,5.62,3.63,4.01,4.55,3.09,5.22,4.03,3.86
ATATGTAAGTTAGGGTCATTCAGAAAGTAGGGAA,1.38,2.41,1.73,2.2,4.63,1.59,5.07,1.77,3.23

Sequence,PBM binding z-score [1],PBM binding z-score [2],PBM binding z-score [3],PBM binding z-score [4],PBM binding z-score [5],PBM binding z-score [6],PBM binding z-score [7],PBM binding z-score [8],PBM binding z-score [9]
ATATGTAGGTTAGGGTCATGCAGAAAGTAGGGAA,6.6,6.52,2.44,2.6,4.26,1.01,5.05,1.83,3.66
CGAACTAGGTCAAATGACAGTGAAAGGCGACGTA,7.89,8.48,2.82,2.37,1.34,0.00572,2.23,0.892,4.02
CGAACTAGGCCAAAGGACAGTGAAAGGCGACGTA,5.96,5.66,-0.194,0.351,-0.549,-0.424,-0.24,-0.451,1.33
CGAACTAGGGCAAAGGACAGTGAAAGGCGACGTA,7.08,6.68,0.104,0.584,-0.478,-0.625,-0.393,-0.727,2
CGAACTAAGTCAAAGGACAGTGAAAGGCGACGTA,0.998,1.31,0.266,0.434,-0.186,-0.123,0.156,0.0596,1.29
ATATGTAGATTAGGGTCATTCAGAAAGTAGGGAA,1.94,2.96,1.38,2.2,3.84,1.24,4.48,1.28,2.92
ATATGTAGGTTAGGATCATTCAGAAAGTAGGGAA,6.17,6.13,1.84,1.69,0.594,0.622,0.758,1.36,0.759
CGAACTAGGTCAAAGGAAAGTGAAAGGCGACGTA,7.92,8.23,1.64,0.636,0.854,-0.0237,1.65,0.526,3.55
ATATGGAGGTTAGGGTCATTCAGAAAGTAGGGAA,2.21,3.8,1.73,2.92,4.32,2.35,4.55,2.05,3.93
CGAACTAGGTCAACAGGACAGTGAAGAGGTTGGA,8.18,8.23,0.713,1.93,1.28,0.261,2.27,0.467,4.23
CGAACTAGTTCACCAGGACAGTGAAGAGGTTGGA,1.56,1.11,0.126,-0.235,0.423,0.241,0.0691,-0.106,1.7
CGAACCAGGTCAAAGGACAGTGAAAGGCGACGTA,4.57,5.82,0.805,1.1,2.07,0.537,2.82,0.116,3.86
CGAAGTAGGTCAAAGGACAGTGAAAGGCGACGTA,8.31,8.72,4.59,2.49,1.66,0.0557,2.53,0.312,3.93
CGAACTAGTTCAAAGGACAGTGAAAGGCGACGTA,0.0129,0.499,-0.185,0.158,0.27,0.322,0.253,0.148,1.91
CGAACTAGGTAACCAGGACAGTGAAGAGGTTGGA,6.32,5.77,-0.0996,0.22,-0.312,0.0727,-0.0151,-0.648,0.0285
CGAACTGGGTCACCAGGACAGTGAAGAGGTTGGA,7.66,8.73,1.6,1.47,1.55,-0.358,2.52,-0.049,3.73
CGAACTAGATCACCAGGACAGTGAAGAGGTTGGA,3.19,1.58,-0.163,0.192,-0.455,-0.0713,-0.108,-0.196,-0.0219
CGAACTAGGTCAAACGACAGTGAAAGGCGACGTA,8.02,8.26,0.569,1.9,1.19,-0.315,2.13,0.265,3.7
ATATTTAGGTTAGGGTCATTCAGAAAGTAGGGAA,5.81,5.68,3.04,4.04,4.34,2.43,4.64,4.29,3.73
ATATCTAGGTTAGGGTCATTCAGAAAGTAGGGAA,6.71,6.95,2.23,3.98,4.33,2.01,4.78,2.98,3.43
CGAACTAGGTCACCAGGACAGTGAAGAGGTTGGA,8.47,8.79,4.55,2.24,1.37,0.0754,2.76,0.232,4.14
CGAACTAGGTCACCAAGACAGTGAAGAGGTTGGA,7.83,8.54,0.905,1.16,1.14,-0.2,1.99,0.703,4.07
CGAACTAGGTCACCAGGACAGTGCAGAGGTTGGA,8.28,8.75,0.713,2.02,1.73,0.15,2.58,0.578,4.14
CGAACTAGGTCACCAGGACAGGGAAGAGGTTGGA,8.23,8.76,5.57,4.22,1.22,0.127,2.58,0.696,4.13
ATATGTAGGTGAGGGTCATTCAGAAAGTAGGGAA,7.49,7.69,2.2,2.51,3.02,1.81,3.81,2,2.97
CGAACTAGGTCACCAGGAGAGTGAAGAGGTTGGA,8.2,8.65,3.69,2.38,1.22,-0.0382,2.45,-0.347,4.04
